For 35 molecules, z-score results are on record in PubChem BioAssay.

Active and inactive are the calls of the source.

The nature of this assay: basal S. cerevisiae growth modulation, no modifier, primary screen, OD600, strain BY4716, 24 h, basal condition (AID 1173). The note with it: OD600, 24 h, higher = more signal, called active from +8 up or from −8 down.
Take `CC(=O)NCCCC[C@@H]1NC(=O)[C@@H]2C[C@H](C(=O)NCCCCCNC(=O)CS)[C@H](c3cccc(OCCO)c3)N2C1=O`: the z-score was -0.719 (inactive).

Consider `COc1ccccc1CN1C(=O)c2ccccc2[C@@]2(Cc3ccccc3N(CC(C)C)C2=O)[C@@H]1c1ccc(CO)cc1`, for which the z-score is 0.0849 (inactive).

Turning to `CC(CO)N1C(=O)[C@@H]2C3C(=O)OCCC/C=C\[C@H]3OC23C=CCN(C(C)(C)C)C(=O)[C@@H]13` (stereo not given in full), the z-score is -0.382 (inactive).

As to `CC1(C)[C@@H]2CC(C(O)C3C=CC4C(=O)N(Cc5ccccc5)C(=O)C4N3n3cnnc3)=C[C@H]1C2` (stereo not given in full), the z-score is 1.22 (inactive).

For the molecule `O=C1C[C@@](C(=O)NC2CC2)(c2ccc([N+](=O)[O-])cc2)[C@@H](c2ccc(CO)cc2I)N1C1CCCCC1`, the z-score is -0.466 (inactive).

On to `NC(=O)NCC#Cc1ccc2c(c1)[C@]1(C(=O)N2)[C@H](C(=O)Nc2nc3ccccc3s2)[C@H]2C(=O)O[C@H](c3ccccc3)[C@H](c3ccccc3)N2[C@@H]1c1ccccc1OCCO`, for which the z-score is 0.32 (inactive).

For `O=C1c2ccccc2[C@](Cc2ccccc2I)(C(=O)NCC(F)(F)F)[C@H](c2ccc(CO)cc2)N1Cc1ccccc1Cl`, the z-score is -1.32 (inactive).

As to `CCC[C@@H]1C[C@@]1(CCC)[C@@H](NS(=O)(=O)c1cccc2cccnc12)c1ccc(Cl)cc1`, the z-score is 1.43 (inactive).

Consider `CCCC[C@@H]1C[C@H]1[C@@H](NC(=O)c1ccco1)c1ccc(-c2ccccc2)cc1`, for which the z-score is 1.22 (inactive).

For the molecule `Cc1ccc(S[C@]2(C(=O)NCCCN(C)C)CC(=O)N(Cc3cc(C(F)(F)F)cc(C(F)(F)F)c3)[C@@H]2c2ccc(CO)cc2)cc1`, the z-score was -1.33 (inactive).

Turning to `C=C[C@@H](COC(=O)OC(C)(C)C)N(Cc1ccc(OC)cc1)S(=O)(=O)c1ccc(Br)cc1`, the z-score is 0.119 (inactive).

For the molecule `COCCOC(=O)N1C(=O)[C@@]2(c3cc(C#CCC(C(=O)OC)C(=O)OC)ccc31)[C@H](C(=O)N1CCN(c3ncccn3)CC1)[C@H]1C(=O)O[C@H](c3ccccc3)[C@H](c3ccccc3)N1[C@@H]2c1ccccc1OCCO`, the z-score is 1.51 (inactive).

Regarding `CN1C(=O)C2C=CC(C(O)c3ccccc3)N(N(c3ccccc3)c3ccccc3)C2C1=O` (stereo not given), the z-score is 0.833 (inactive).

Take `COc1ccc([Si](C)(C)[C@H]2[C@H](CC(=O)N3Cc4ccccc4C[C@H]3CO)O[C@@]3(C(=O)N(Cc4cccc(N5CCC5=O)c4)c4ccccc43)[C@@H]2C)cc1`: the z-score is 0.472 (inactive).

For `C=CCC(OC(C)=O)[C@@H]1[C@@H](N(Cc2ccc(-c3cccc(C(F)(F)F)c3)o2)C(=O)c2ccc(C)cc2)c2cc(OCCCO)ccc2N1C(=O)Cc1ccc2ccccc2c1` (stereo not given in full), the z-score is -0.219 (inactive).

For the molecule `Oc1ccc2cc[n+](Cc3sc4ccccc4c3Cl)cc2c1`, the z-score was -0.225 (inactive).

`COC(=O)C(CC#Cc1ccc2c(c1)[C@]1(C(=O)N2)[C@H](c2ccc(OCCO)cc2)N2[C@H](c3ccccc3)[C@H](c3ccccc3)OC(=O)[C@H]2[C@@H]1C(=O)N1CCc2cc(OC)c(OC)cc2C1)C(=O)OC`: the z-score is 2.53 (inactive).

On to `COc1ccc(CCNC(=O)[C@@]2(Sc3ccc(C)cc3)CC(=O)N(C(C)C)[C@@H]2c2ccc(CO)cc2I)cc1`, for which the z-score is -1.77 (inactive).

`CN(C)CCCC[C@@H]1NC(=O)[C@@H]2C[C@H](C(=O)NCCCCCCN)[C@H](c3cccc(OCCO)c3)N2C1=O`: the z-score is -0.543 (inactive).

Consider `C=CCN1C(=O)[C@]2(O[C@H](CCn3cc([C@H](O)c4ccccc4)nn3)[C@@H]([Si](C)(C)c3ccc(OC)cc3)[C@@H]2C)c2ccccc21`, for which the z-score was -0.242 (inactive).

`COC(=O)C(CC#Cc1ccc2c(c1)[C@]1(C(=O)N2)[C@H](C(=O)Nc2nc3ccccc3s2)[C@H]2C(=O)O[C@H](c3ccccc3)[C@H](c3ccccc3)N2[C@@H]1c1ccc(O)cc1)C(=O)OC`: the z-score was -0.0312 (inactive).

As to `COc1cc2c(cc1O)C(c1cccs1)N(C)CC2` (stereo not given), the z-score is 1.11 (inactive).

For the molecule `C=CC[C@]1(C(=O)NCc2ccccc2)N=C(c2ccc(OCCCO)cc2)O[C@H]1c1ccccc1N=[N+]=[N-]`, the z-score is -0.737 (inactive).

Consider `O=C(c1ccccc1)N1Cc2ccccc2C[C@@]2(COC(c3ccc(OCCCO)cc3)=N2)C1=O`, for which the z-score is -0.264 (inactive).

Consider `C=C[C@H](C)[C@@H](OC(=O)Nc1ccc(OC)cc1)c1ccc(O)c2ccccc12`, for which the z-score is -18.2 (active).

For `CCC(CC)C(O)C1C=CC2C(=O)NC(=O)C2N1Nc1ccc(Cl)cc1Cl` (stereo not given), the z-score is -3.65 (inactive).

In the case of `COc1ccc(C#Cc2ccc3c(c2)[C@]2(C(=O)N3)[C@H](c3ccccc3OCCO)N3[C@H](c4ccccc4)[C@H](c4ccccc4)OC(=O)[C@H]3[C@@H]2C(=O)Nc2nc3ccccc3s2)cc1`, the z-score was 1.35 (inactive).

Consider `O=C(CS)NCCCCCCNC(=O)[C@@H]1C[C@@H]2C(=O)N[C@@H](Cc3ccccc3)C(=O)N2[C@@H]1c1cccc(OCCO)c1`, for which the z-score is 0.49 (inactive).

Consider `CC(C)N1C(=O)c2ccccc2[C@](C)(C(=O)NCCN2CCOCC2)[C@@H]1c1ccc(CO)cc1`, for which the z-score is 0.567 (inactive).

For the molecule `CCCC=C(CCC)[C@@H](NC(=O)c1cccs1)c1ccc(C(F)(F)F)cc1`, the z-score was 0.872 (inactive).

In the case of `C[N+](C)(C)CCCCNC(=O)[C@@H]1C[C@@H]2C(=O)N[C@@H](Cc3ccccc3)C(=O)N2[C@@H]1c1cccc(OCCO)c1`, the z-score was -0.143 (inactive).

On to `Cc1ccc(S[C@]2(C(=O)NC3CC3)CC(=O)N(Cc3ccccc3)[C@@H]2c2ccc(CO)cc2I)cc1`, for which the z-score is -3.23 (inactive).

Turning to `CCOC(=O)C1=C[C@@H](C(C)(C)C)N(S(=O)(=O)c2ccc(C)cc2)[C@H]1c1ccc(F)cc1`, the z-score was 2.32 (inactive).

As for `COc1ccc(C(O)C2C=CC3C(=O)N(Cc4ccccc4)C(=O)C3N2n2cnnc2)cc1OCc1ccccc1` (stereo not given), the z-score is 0.278 (inactive).

Turning to `CC1CC/C=C\[C@H]2OC34C=CCN(C(C)(C)C)C(=O)[C@H]3N(CCO)C(=O)[C@@H]4C2C(=O)O1` (stereo not given in full), the z-score was -0.68 (inactive).
